# Results filed as inconclusive are left out. Entries that show only a call come without a potency. Active and inactive are the calls of the source. Unless noted, the call rests on the fitted dose curve; in most records, active means well fitted curve in the direction sought with a large enough effect; inconclusive means small, poorly fitted or top-dose-only effect, or another doubt; inactive means no such curve, though single readings can be large; an effect the other way counts as inactive or inconclusive.
# What was measured:
# [1] = target: Nuclear receptor ROR-gamma (Homo sapiens) (UniProt P51449); assay: qHTS assay for small molecule antagonists of the retinoid-related orphan receptor gamma (ROR-gamma) signaling pathway (AID 651802); further: nearly all actives have a fitted effect of over 60% in size; further: potency means the concentration at half of the fitted maximal effect
# Outline: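 CHO cells carrying TET-inducible ROR-gamma and an ROR response element–luciferase reporter were exposed to compound, then induced with doxycycline. After 16hr at 37C, luminescence was read; lower signal indicates antagonism.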
# [2] = target: Tyrosine-protein kinase Yes (Homo sapiens) (UniProt P07947); assay: qHTS for small molecule inhibitors of Yes1 kinase: Primary Screen (AID 686947); further: nearly all actives have a fitted effect of over 60% in size
# Outline: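 ADP-Glo luminescence readout; final 4 nM Yes1, 0.1 mM ATP, 0.3 mg/mL poly(E4Y), Tris pH 7.5, MgCl2, DTT, Brij-35. 20 min compound preincubation, 60 min reaction at RT. Normalized to DMSO wells with and without enzyme.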
# [3] = qHTS for small molecule inhibitors of Yes1 kinase: Counter Assay (AID 686950);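 further: no kinase present so only ADP-Glo detection of a fixed ADP amount is tested; luminescence from ADP-Glo reporting ADP in a fixed ATP and ADP mixture; series mostly up to about 77 µM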
# Outline: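 Luminescence read-out from ADP-Glo quantifies a fixed ADP amount (0.02 mM ADP with 0.08 mM ATP) after 60 min at room temperature; signal is normalized between DMSO wells with ATP/ADP and with 0.1 mM ATP alone.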
# [4] = qHTS for compounds that reverse cellular toxicity of Amyloid beta (A-beta) peptide in yeast: LOPAC Validation Assay (AID 720559)
# Outline: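 Yeast expressing toxic A-beta grown with pinned compounds at 30 C for 48 hr. Growth measured as absorbance at 600 nm; data normalized to DMSO and to an equimolar FeCl3/clioquinol mixture as positive control.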
# [5] = qHTS for Activators of Parkin Expression: LOPAC Validation Assay (NLuc Reporter) (AID 720572)
# Outline: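 Parkin promoter-driven FLuc/NLuc neuronal reporter cells; 24 h plating, 7-pt dose response, 24 h at 37 C/5% CO2; FLuc then NanoLuc reagent, 10 min each, luminescence; DMSO/positive control normalized.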
# [6] = qHTS for Activators of Parkin Expression: LOPAC Validation Assay (FLuc Reporter) (AID 720573)
# Outline: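 Neuronal cell line stably expressing FLuc/NLuc coincidence reporter under the Parkin promoter, 1,500 cells/well, dosed 24 h after seeding in 7-point series for 24 h at 37 C. FLuc luminescence read; normalized to DMSO and positive control (100%).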
# [7] = qHTS assay for small molecule agonists of the antioxidant response element (ARE) signaling pathway measured by Nrf2-dependant transcriptional activity (AID 720636; active means well fitted curve in the direction sought with a large enough effect in the repeat runs; an effect the other way counts as inactive or inconclusive)
# Outline: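 Quantitative HTS format in HepG2 cells stably expressing an ARE-luciferase reporter; 16 hr compound treatment at 37 C, luciferase signal detected with ONE-Glo.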
# [8] = target: T1, Hexokinase-4 (Homo sapiens) + Glucokinase regulatory protein (Homo sapiens) (UniProt P35557+Q14397); assay: qHTS assay for inhibitors of recombinant human GCK-GKRP interaction: Diaphorase-coupled assay (AID 743205)
# Outline: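 Compounds pre-incubated 20 min with substrate, then 10 nM GST-GCK with 10 nM FLAG-GKRP added. GCK activity coupled via G6PDH and diaphorase to resorufin (5 mM glucose, 0.4 mM ATP, 0.15 mM NADP+, pH 7.6), read kinetically over 30 minutes at Ex 525/Em 590 nm.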
# [9] = target: T1, Hexokinase-4 (Homo sapiens) + Glucokinase regulatory protein (Homo sapiens); assay: qHTS assay for inhibitors of recombinant human GCK-GKRP interaction: ADP-Glo assay (AID 743206)
# Outline: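 GST-GCK and FLAG-GKRP (15 nM each in the dispensed mix, with 2 uM S6P) react with 0.4 mM ATP and 5 mM glucose (final) in Hepes pH 7.6 for 60 min at room temperature. ADP is measured by ADP-Glo luminescence.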
# T1 sequence (P35557 whole entry, looked up): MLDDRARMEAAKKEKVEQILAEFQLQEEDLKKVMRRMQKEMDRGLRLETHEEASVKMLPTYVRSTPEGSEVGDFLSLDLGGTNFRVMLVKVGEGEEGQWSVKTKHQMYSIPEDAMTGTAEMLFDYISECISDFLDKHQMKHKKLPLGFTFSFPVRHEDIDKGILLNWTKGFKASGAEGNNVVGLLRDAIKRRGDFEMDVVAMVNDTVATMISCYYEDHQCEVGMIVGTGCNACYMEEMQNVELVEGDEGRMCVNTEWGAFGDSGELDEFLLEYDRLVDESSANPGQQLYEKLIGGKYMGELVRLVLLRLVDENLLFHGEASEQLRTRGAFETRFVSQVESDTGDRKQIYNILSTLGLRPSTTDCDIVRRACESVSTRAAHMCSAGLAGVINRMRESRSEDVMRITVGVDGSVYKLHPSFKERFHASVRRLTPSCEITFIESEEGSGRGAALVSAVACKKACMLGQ
# T1 sequence (Q14397 whole entry, looked up): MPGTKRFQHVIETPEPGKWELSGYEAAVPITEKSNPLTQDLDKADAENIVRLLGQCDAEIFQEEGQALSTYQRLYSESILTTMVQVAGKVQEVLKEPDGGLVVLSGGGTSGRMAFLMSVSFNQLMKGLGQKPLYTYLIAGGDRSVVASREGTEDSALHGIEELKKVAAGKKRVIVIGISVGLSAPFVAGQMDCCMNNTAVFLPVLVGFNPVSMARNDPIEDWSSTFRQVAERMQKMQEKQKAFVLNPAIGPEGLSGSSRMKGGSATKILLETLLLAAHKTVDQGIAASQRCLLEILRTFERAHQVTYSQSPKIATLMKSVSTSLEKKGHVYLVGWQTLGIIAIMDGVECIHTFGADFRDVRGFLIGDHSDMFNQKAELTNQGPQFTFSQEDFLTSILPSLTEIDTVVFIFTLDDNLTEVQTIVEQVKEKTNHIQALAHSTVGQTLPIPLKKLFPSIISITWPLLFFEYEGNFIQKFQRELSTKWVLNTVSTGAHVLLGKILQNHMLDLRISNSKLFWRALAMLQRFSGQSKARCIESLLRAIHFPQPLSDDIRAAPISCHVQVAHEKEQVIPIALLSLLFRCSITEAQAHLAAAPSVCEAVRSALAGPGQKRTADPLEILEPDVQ
# Chain of Nuclear receptor ROR-gamma (Homo sapiens) (P51449 whole entry, looked up): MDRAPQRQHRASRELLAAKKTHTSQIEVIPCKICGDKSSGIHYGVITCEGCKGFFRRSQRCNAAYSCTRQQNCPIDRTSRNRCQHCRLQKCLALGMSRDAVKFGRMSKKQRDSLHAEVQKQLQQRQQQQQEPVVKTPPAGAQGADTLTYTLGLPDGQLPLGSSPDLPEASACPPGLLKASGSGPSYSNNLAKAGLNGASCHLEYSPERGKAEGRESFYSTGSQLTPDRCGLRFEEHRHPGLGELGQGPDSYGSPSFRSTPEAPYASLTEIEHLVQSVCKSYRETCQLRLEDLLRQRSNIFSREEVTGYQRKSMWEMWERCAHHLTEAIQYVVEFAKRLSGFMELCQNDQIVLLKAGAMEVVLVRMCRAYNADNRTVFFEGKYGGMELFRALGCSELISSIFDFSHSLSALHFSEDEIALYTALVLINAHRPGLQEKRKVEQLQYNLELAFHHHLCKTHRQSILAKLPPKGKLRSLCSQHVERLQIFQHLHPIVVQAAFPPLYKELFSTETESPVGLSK
# Chain of Tyrosine-protein kinase Yes (Homo sapiens) (P07947 whole entry, looked up): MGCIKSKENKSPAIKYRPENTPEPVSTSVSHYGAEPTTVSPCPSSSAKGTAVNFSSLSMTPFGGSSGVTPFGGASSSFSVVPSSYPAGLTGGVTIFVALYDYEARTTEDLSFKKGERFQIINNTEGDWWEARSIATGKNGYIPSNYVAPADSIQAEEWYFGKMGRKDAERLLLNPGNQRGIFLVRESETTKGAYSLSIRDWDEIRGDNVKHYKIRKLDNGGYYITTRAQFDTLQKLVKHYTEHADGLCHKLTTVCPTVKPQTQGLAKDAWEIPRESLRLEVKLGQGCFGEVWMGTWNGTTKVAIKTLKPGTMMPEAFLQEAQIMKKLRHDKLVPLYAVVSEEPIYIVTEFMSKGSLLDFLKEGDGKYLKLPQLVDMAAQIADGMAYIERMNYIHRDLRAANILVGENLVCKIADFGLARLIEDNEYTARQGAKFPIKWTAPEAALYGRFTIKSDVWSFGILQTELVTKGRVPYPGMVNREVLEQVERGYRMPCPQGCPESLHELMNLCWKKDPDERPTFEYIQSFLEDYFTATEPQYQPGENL
structure (smiles),measurement,setting,value
O=P1(N(CCCl)CCCl)NCCCO1 (stereo not given),Potency,[1],inactive
same,outcome,[2],inactive
same,outcome,[3],inactive
same,outcome,[4],inactive
same,outcome,[5],inactive
same,outcome,[6],inactive
same,outcome,[7],inactive
same,outcome,[8],inactive
same,outcome,[9],inactive
COP(=S)(OC)SCN1C(=O)c2ccccc2C1=O,outcome,[7],inactive
O=C(CCCN1CCC2(CC1)C(=O)NCN2c1ccccc1)c1ccc(F)cc1,outcome,[4],inactive
same,outcome,[5],inactive
same,outcome,[6],inactive
same,outcome,[8],inactive
same,outcome,[9],inactive
COC(=O)C(c1ccccc1)C1CCCCN1 (stereo not given),Potency,[1],inactive
same,outcome,[7],inactive
CC(C)c1cccc(C(C)C)c1O,Potency,[1],inactive
same,outcome,[4],inactive
same,outcome,[5],inactive
same,outcome,[6],inactive
same,outcome,[7],inactive
same,outcome,[8],inactive
same,outcome,[9],inactive
Nc1ccc([As](=O)(O)O)cc1,outcome,[7],inactive
NCCc1ccc(O)cc1,Potency,[1],inactive
same,outcome,[4],inactive
same,outcome,[5],inactive
same,outcome,[6],inactive
same,outcome,[7],inactive
same,outcome,[8],inactive
same,outcome,[9],inactive
CN1C(=O)CCS(=O)(=O)C1c1ccc(Cl)cc1 (stereo not given),outcome,[4],inactive
same,outcome,[5],inactive
same,outcome,[6],inactive
same,outcome,[8],inactive
same,outcome,[9],inactive
CCC(C)(C)c1ccc(O)cc1,Potency,[1],inactive
same,outcome,[7],inactive
C[C@]12CCC(=O)C=C1CC[C@@H]1[C@@H]2CC[C@]2(C)C(=O)CC[C@@H]12,Potency,[1],33.5 µM (active)
same,outcome,[7],inactive
O=C1c2ccccc2C(=O)C1C(=O)C(c1ccccc1)c1ccccc1,outcome,[7],inactive
COc1ccc2c(c1OC)C(=O)O[C@H]2[C@@H]1c2cc3c(cc2CCN1C)OCO3,outcome,[4],inactive
same,outcome,[5],inactive
same,outcome,[6],inactive
same,outcome,[8],inactive
same,outcome,[9],inactive
COc1cc(OC)c(OC)cc1C=O,Potency,[1],inactive
same,outcome,[7],inactive
CCCCC/C=C\C/C=C\C/C=C\C/C=C\CCCC(=O)NCC(=O)O,outcome,[4],inactive
same,outcome,[5],inactive
same,outcome,[6],inactive
same,outcome,[8],inactive
same,outcome,[9],inactive
CC(=O)N1CCN(c2ccc(OC[C@H]3CO[C@](Cn4ccnc4)(c4ccc(Cl)cc4Cl)O3)cc2)CC1,outcome,[4],inactive
CCOC(=O)CC(SP(=S)(OC)OC)C(=O)OCC (stereo not given),outcome,[7],inactive
COP(=S)(OC)Oc1ccc(SC)c(C)c1,Potency,[1],inactive
same,outcome,[7],inactive
CN1C[C@H](C(=O)N[C@]2(C)O[C@@]3(O)[C@@H]4CCCN4C(=O)[C@H](Cc4ccccc4)N3C2=O)C=C2c3cccc4[nH]cc(c34)C[C@H]21,outcome,[7],inactive
[N-]=[N+]=CC(=O)OC[C@H](N)C(=O)O,outcome,[7],inactive
